The text below walks through data of PubChem BioAssay (EPA / NIEHS).

The source made the active and inactive calls. Rule for the calls: active = hit-call score of the fitted dose curve at least 0.9, where 1 is the maximum; inactive = score below 0.9.

Read-out in this test: X-box binding protein 1 (XBP1), XBP1 (gene 7494)
Description: LTEA_HepaRG_XBP1: Life Technologies and Expression Analysis (LTEA) Assay for X-box binding protein 1 (XBP1) using HepaRG (AID 2283540). The conditions noted are these: mRNA level, 48 h; actives raise or lower the signal. How it is done:
LTEA_HepaRG is a cell based, multiplexed-readout assay that uses HepaRG, a human liver cell line, with measurements taken at 48 hours after chemical dosing on a 96-well plate.LTEA_HepaRG_XBP1 is one of 102 assay component(s) measured in the LTEA HepaRG cell culture assay. It is a marker of Diseases associated with XBP1 including Major Affective Disorder 7 and Bipolar Disorder.Data from the assay component LTEA_HepaRG_XBP1 was analyzed into 1 endpoint. This assay endpoint, LTEA_HepaRG_XBP1, was analyzed with bidirectional fitting relative to DMSO as the negative control and baseline of activity. Using a type of inducible reporter, measures of mRNA induction for gain or loss-of-signal activity can be used to understand regulation of transcription factor activity. To generalize the intended target to other relatable targets, this assay endpoint is annotated to the dna binding intended target family, where the subfamily is basic leucine zipper.
A total of 1060 chemcials from the ToxCast library were tested in eight-point concentration-response experiments. Cell culture and cytotoxicity assays were conducted at Thermo Fisher Scientific's Custom Services facility (Madison, WI). A single lot of human HepaRG cells (Thermo Fisher Scientific, Frederick, MD) was used for the cell culture experiments. 96-well format collagen type I coated plates of human HepaRG cells were prepared using established methods. Briefly, cryopreserved HepaRG cells were thawed, plated at a density of approximately 100,000 cells/well in HepaRG Thaw, Plate, and General Purpose media (HPRG770, Thermo Fisher Scientific), and incubated for 48 hours. 0.5% DMSO was selected as vehicle control to balance the requisite need of DMSO in HepaRG cultures to maintain differentiation (for example, baseline metabolism, proportions of hepatocytes vs. cholangiocytes), while enabling further hepatic receptor pathway activation (for example, PXR and CAR) in response to chemical exposure. 48 hours after plating, the culture medium was replaced with HepaRG Serum-Free Incudtion Media. Cells were exposed to each test chemical in duplicate and maintained in CO2 incubators for another 48 hours. Chemical plates were thawed to room temperature and 200x concentrations of treatment groups were prepared. 8-point conentration-reponse curves were made with the highest exposure at 100 uM, followed by half-log dilutions, all in 0.5% DMSO. Each test plate contained variouse controls, induction positive controls (1mM phenobarbital), cytotoxicity positive controls ([…] aflatoxin B1), vehicle controls (0.5% DMSO), and total lysis controls (0.5% DMSO). Cell morphology images were taken using an Essen IncuCyte FLR automated microscope, with six 96-well plates imaged in about 24 minutes. Images were captured and exported and JPEG files. Spent culture media was transfered to black-well plates for the LDH assay, and remaining media was sorted at -80 C for later use. Cells were treated with RLT buffer and frozen until shipped for gene expression analysis. Total RNA was isolated from the cell suspension in 75 uL of Buffer RLT (Qiagen, Germantown, MD 20874) by Quintiles/Expression Analysis (Durham, NC) using a custom isolation procedure. Total RNA from each plate well was transferred to a preamplification plate. Fluidigm's 96.96 Dynamic ArrayTM (Fluidigm, Amsterdam, the Netherlands) technology was used for gene expression analyses by quantitative reverse transcription polymerase chain reaction (qRT-PCR, performed by Quintiles/Expression Analysis, Durham, NC)89. Standard TaqManTM Assays (Applied Biosystems/ThermoFisher Scientific, Foster City, CA) were used to assess the expression of 93 genes selected based on their selectivity and sensitivity to important hepatic receptors known to be modulated by environmental chemicals; importance in human hepatocyte functionality; and hepatotoxicity. […]
As to `CCCCOC(=O)c1ccc(O)cc1`, the outcome was inactive.
For `CCN(Cc1cccc(S(=O)(=O)O)c1)c1ccc(C(=C2C=CC(=[N+](CC)Cc3cccc(S(=O)(=O)O)c3)C=C2)c2ccccc2S(=O)(=O)[O-])cc1`, the compound was classed as inactive.
`CC(C)(C)c1csc(-c2cc3cc(OCc4ccccc4CC(=O)O)ccc3o2)n1`: the call was inactive.
On the same count and under the same terms, for `CN1C(=O)CC[C@H]1c1cccnc1` the value was “inactive”; for `Cc1occc1C(=O)Nc1ccc(C(=O)N2CCC(F)(F)/C(=C\C(=O)N3CCC(N4CCCCC4)CC3)c3ccccc32)cc1`, “inactive”; for `Cc1cc(F)ccc1-c1cc(N2CC[C@@H](O)[C@H]2CO)ncc1N(C)C(=O)C(C)(C)c1cc(C(F)(F)F)cc(C(F)(F)F)c1`, “inactive”.
Same read-out and setting: for `CCCCCCCCCCCCO` the value was “inactive”.
Consider `CN(C)c1ccc(C(=C2C=CC(=[N+](C)C)C=C2)c2ccc(N(C)C)cc2)cc1`, for which the compound was classed as inactive.
`CCCCCc1ccc(N)cc1`: the call was inactive.
For the compound `OCCO`, the result was inactive.
With `c1ccc2ccccc2c1`, the compound was classed as inactive.
On the same count and under the same terms, for `O=C(O)c1ccccc1-n1cc(C(=O)O)c(=O)c2cc(Nc3c(F)cc(F)cc3Cl)c(Cl)cc21` the value was “inactive”; for `Cc1cc2c(cc1C(F)(F)F)N(C(=O)Nc1ccc(Oc3cccnc3C)nc1)CC2`, “inactive”; for `Oc1ccccc1`, “inactive”.
Same read-out and setting: for `CCCCCCCC[Si](OCC)(OCC)OCC` the value was “inactive”; for `CCOC(=O)O[C@H](C)OC(=O)c1ccc2c(c1)cc(C(=O)NC1CCN(C(C)C)CC1)n2Cc1cc(-c2ccc(Cl)s2)on1`, “inactive”.
Take `Cc1ccc2oc(CN(Cc3ccccc3)C(=O)Nc3c(F)cc(F)cc3F)c(-c3ccc(Cl)cc3)c2c1`: the compound was called inactive.
Still for that read-out and setting: to `O=C(O)Cn1c(=O)n(Cc2ccc(Br)cc2F)c(=O)c2ccc(Cl)cc21` belongs “inactive”; to `COc1ccc2cc(S(=O)(=O)N[C@H](CC(=O)N[C@H](Cc3ccc(CN4[C@H](C)CCC[C@@H]4C)cc3)C(=O)N(C)C(C)C)c3ccc4c(c3)OCO4)ccc2c1`, “inactive”; to `O=c1ccc2ccccc2o1`, “inactive”.
For `O=C(O)Cc1cc(I)c(Oc2ccc(O)c(I)c2)c(I)c1`, the half-maximal activity concentration (AC50) was 75 µM (active).
As for `C[C@]12CC[C@@H]3c4ccc(O)cc4CC[C@H]3[C@@H]1CCC2=O`, the outcome was inactive.
For the compound `O=C(O)c1ccccc1C(=O)OCc1ccccc1`, the result was inactive.
Same read-out and setting: for `CCCCCCCCOC(=O)c1cc(O)c(O)c(O)c1` the value was “inactive”; for `CC(C)(O)c1ccc(CNC(=O)c2cccnc2Oc2ccc3nonc3c2)cc1`, “inactive”.
In the case of `Cc1c2ccccc2c(C)c2c1ccc1ccccc12`, the outcome was inactive.
For the compound `COc1cc(C(=O)NC2CCN(C)CC2)ccc1Nc1ncc2c(n1)N(C1CCCC1)CC(F)(F)C(=O)N2C`, the AC50 was 10.8 µM (active).
As to `CN(C)C(=O)C1(N2CCCCC2)CCN(CC[C@@]2(c3ccc(Cl)c(Cl)c3)CN(C(=O)c3ccccc3)CCO2)CC1`, the outcome was inactive.
`O=C=NCCCCCCN=C=O`: the compound was called inactive.
Take `CCCCCCCCCCCC[N+](C)(C)C`: the call was inactive.
On the same count and under the same terms, to `CC[C@@H]1C[C@H](N(Cc2cc(C(F)(F)F)cc(C(F)(F)F)c2)C(C)=O)c2cc(C(F)(F)F)ccc2N1C(=O)OC(C)C` belongs “inactive”.
Same read-out and setting: for `NCc1cccc(C2CCN(C(=O)c3ccc(C#Cc4ccccc4F)o3)CC2)c1` the value was “inactive”; for `O=c1c(-c2ccc(O)cc2)coc2cc(O)cc(O)c12`, “inactive”; for `Clc1cc(Cl)c2c(c1)N=C1CCCCCN1C2`, “inactive”.
For the compound `COc1cccc([C@H](O)C2CCN(CCc3ccc(F)cc3)CC2)c1OC`, the compound was classed as inactive.
On to `CCCOC(=O)c1cc(O)c(O)c(O)c1`, for which the outcome was inactive.
On to `CN1C(=O)N(c2ccccc2Br)Cc2cnc(Nc3ccc4c(c3)OCC(CO)O4)nc21` (stereo not given), for which the compound was classed as inactive.
On to `O=C(OCCCCCCOC(=O)c1ccccc1)c1ccccc1`, for which the outcome was inactive.
On the same count and under the same terms, to `CN(C[C@@H](CC[N+]12CCC(C3CCCCC3)(CC1)CC2)c1ccc(Cl)c(Cl)c1)C(=O)c1cc(C(F)(F)F)cc(C(F)(F)F)c1` belongs “inactive”; to `c1ccc(C[n+]2cccc3ccccc32)cc1`, “inactive”.
